Each structure is given as a SMILES string. A number with no mark means an inactive call. The rule behind the calls is not given here.

The nature of the assay: inhibitors of Cryptococcus chitosan production, flow cytometry, Cibacron Brilliant Red staining (AID 1347148).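 Note: compound exposure lasted three days at 37 degrees C.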 The conditions noted are these: Cryptococcus neoformans chitosan, stronger effect = lower value; at 10 µM unless noted. (In general: Flow cytometry measures light scatter and fluorescence of single cells or particles in a stream.)
For the compound `C=C1[C@@H](C)[C@H]2[C@H](Cc3ccccc3)NC(=O)[C@]23[C@H](OC(C)=O)/C=C/[C@](C)(O)C(=O)[C@@H](C)C/C=C/[C@H]3[C@@H]1O`, the fold fluorescence was 11.8 [at 98.5 µM].

For `O[C@@H]1[C@@H](O)[C@H](O)CN2CC[C@@H](O)[C@@H]12`, the fold fluorescence is 5.17 [at 264.3 µM].

For the compound `N[C@H]1CCc2cc(O)c(O)cc2C1`, the fold fluorescence was 4.25 [at 279 µM].

For the compound `C/C1=C/C(=O)O[C@H]2C[C@H](CC[C@@H](C)/C=C\CC1)O[C@](O)([C@H]1CSC(=O)N1)C2`, the fold fluorescence was 6.99 [at 126.4 µM].

As for `CCN1C[C@]2(COC)C(O)C[C@H](OC)[C@]34C1[C@H]([C@H](OC)[C@H]23)[C@]1(OC(C)=O)[C@H]2[C@@H](OC(=O)c3ccccc3)[C@@](O)(C[C@H]24)[C@@H](OC)[C@@H]1O` (some centres undefined), the fold fluorescence is 4.31 [at 77.4 µM].

On to `COC(=O)[C@]1(O)C[C@@H]2O[C@@]1(C)n1c3ccccc3c3c4c(c5c6ccccc6n2c5c31)C(=O)NC4`, for which the fold fluorescence is 6.41 [at 10.7 µM].

Regarding `CC(=O)NC1C(OC2OC(CC(O)C3OC(n4ccc(=O)[nH]c4=O)C(O)C3O)C(O)C(O)C2NC(=O)/C=C\CC(C)C)OC(CO)C(O)C1O` (centres undefined), the fold fluorescence was 7.24 [at 69.6 µM].

On to `CCCCCCCCCCCCCCCC(=O)OC[C@@H](COP(=O)([O-])OCC[N+](C)(C)C)OC(C)=O`, for which the fold fluorescence was 4.75.

As for `CCCC[C@H](C)[C@H](OC(=O)C[C@H](CC(=O)O)C(=O)O)[C@@H](C[C@H](C)C[C@@H](O)CCCC[C@H](O)C[C@@H](O)[C@@H](C)N)OC(=O)C[C@@H](CC(=O)O)C(=O)O`, the fold fluorescence was 2.99 [at 69.3 µM].

(Values after PubChem BioAssay.)
